# Source: PubChem BioAssay (University of Kansas High Throughput Screening Laboratory)
# Pf apPOL inh: Pf-apPOL DNA polymerase inhibition | Recombinant Pf-apPOL, molecular beacon fluorescence, 1.5 h | inhibition, % at 10 µM | actives 0.25% (n = 210,000)
# mHTT-CaM PPI inh: mHTT-calmodulin interaction abrogation; P42858; AlphaScreen His-mHTT/GST-CaM binding, luminescence; inhibition, % at 15 µM; actives 3.6% (n = 190,000);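 further: 0% = both proteins with DMSO and 100% = one protein alone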
# Active calls of the source: *; i = inactive; nt = no result shown; + = active, no number. In the library only some 3.5% were active in any assay of this set; here they are far more common. No stated cut-off is given here; in the data, active means inhibition above about 50%; inactive means the rest.
SMILES,Pf apPOL inh,mHTT-CaM PPI inh
Fc1ccc(NCc2nc3ccccc3n2Cc2ccccc2)cc1,0.0,50.0*
COc1ccc(C2=NOC(C(=O)Nc3cccc(C(F)(F)F)c3)C2)cc1 (stereo not given),14.4,-22.7
O=C(NCCCn1ccnc1)C(=O)Nc1ccc2c(c1)OCCO2,-2.3,-3.3
CCOC(=O)c1ccc(NC(=O)Cn2cc3c(n2)CCCC3)cc1,0.3,-8.8
Cc1ccc(C2C(C#N)=C(N)Oc3cc(O)ccc32)cc1 (stereo not given),-5.9,9.9
Nc1ccc(Nc2nc(-c3ccccc3)cs2)cc1,5.7,96.9*
CC(=O)N1CCCC2(C1)Nc1ccccc1NC2=NCc1ccccc1 (stereo not given),0.7,72.2*
O=C(CSc1nnc(-c2ccccc2)c(-c2ccccc2)n1)N1CCCCC1,-2.6,13.3
Cc1nc2sccn2c(=O)c1NC(=O)C1CCCCC1,-2.6,-3.4
COCCNc1nc(SCc2ccccc2Cl)nc2ccccc12,-3.7,58.0*
Cc1noc(COC2CCN(C(=O)NCc3ccco3)CC2)n1,-4.0,12.8
O=C(c1ccc(F)c(F)c1)N1CCC(n2c(-c3ccco3)nc3cccnc32)C1 (stereo not given),-5.9,70.7*
COc1ccccc1C1CN(C(=O)c2ccccc2C)CC1C(=O)N1CCOCC1 (stereo not given),3.9,0.9
Cc1ccc(S(=O)(=O)Nc2cc(S(=O)(=O)O)c(N)c3c2C(=O)c2ccccc2C3=O)cc1,3.2,79.0*
CCOc1ccc(N2C(=O)CC(N3CCN(c4ccc(F)cc4)CC3)C2=O)cc1 (stereo not given),-3.2,-6.4
COc1ccccc1NC(=O)c1c(NCc2cccnc2)sc2c1CCCC2,-22.5,71.0*
CCS(=O)(=O)NCCC1CCN(C(=O)c2ccc(C)cc2)CC1,-3.8,32.0
Cc1ccc(C)c(N2CCN(C(=O)c3cn4c(n3)CCCC4)CC2)c1,-5.4,51.0*
CSc1ccc(C2Nc3ccccc3C(=O)N2c2ccc(C)cc2)cc1 (stereo not given),-1.9,-2.0
COC(=O)c1cnc2nc(C)ccc2c1Nc1cccc(Cl)c1,-4.7,11.3
COc1ccc(C=C2Oc3cc(OC(C)C(=O)O)ccc3C2=O)cc1 (stereo not given),17.0,3.1
COc1ccc(C2=NN(C(=O)c3ccccc3Cl)C(c3cccc([N+](=O)[O-])c3)C2)cc1 (stereo not given),13.7,31.0
CCN(CC)c1ccc(C=Nc2c(C)n(C)n(-c3ccccc3)c2=O)c(OC)c1,1.6,9.0
Cc1ccc(Nc2nc(-c3ccc(F)cc3)cs2)cc1C,-0.8,97.9*
O=C1COc2ccc(Cl)cc2N1Cc1nc(-c2cccc(C(F)(F)F)c2)no1,-2.1,-59.9
SMILES,Pf apPOL inh,mHTT-CaM PPI inh
CCCCC(=O)NC(c1ccc2c(c1)OCO2)c1cc([N+](=O)[O-])c2cccnc2c1O (stereo not given),-5.9,98.7*
CN(C)CCNC(=O)C1CCN(Cc2cc3ccccc3n2Cc2cccc(F)c2)CC1,2.6,100.2*
Cc1ccccc1/C=C1\N=C(c2ccc(C)c([N+](=O)[O-])c2)OC1=O,1.8,55.0*
Cc1ccc(C(=O)N2CCC(CCNS(=O)(=O)c3cccc(C)c3)CC2)cc1,1.1,44.4
Cc1ccc(NC(=O)N2CC3CCCN3c3ccccc32)cc1 (stereo not given),-3.0,58.9*
O=C(NCCCN1CCCC1)C1CCCN(c2ncc(-c3ccccc3)cn2)C1 (stereo not given),-2.9,41.0
Oc1ccc2nc(-c3ccccc3)[nH]c2c1,7.4,9.0
Cc1ccc2nc(/C(C#N)=C/c3cccc(Br)c3)[nH]c2c1,-1.6,-21.2
Cc1noc(C2CN(C(=O)c3c[nH]c4ccccc34)C2)n1,-4.8,-7.2
O=C(NC(Nc1cccc(C(F)(F)F)c1)C(=O)c1ccccc1)c1cccs1 (stereo not given),-6.4,83.0*
CSc1ccc(N2CC(c3nnc(NC(=O)c4cccc(C)c4)o3)CC2=O)cc1 (stereo not given),-3.8,3.0
CCOc1ccc(C(=O)Nc2cccc(C(F)(F)F)c2)cc1Br,0.5,-68.0
O=C(NCc1ccccn1)c1ncn[nH]1,0.2,42.7
Cc1ccc(NC(=O)Cn2nc(N3CCSCC3)c3ccccc3c2=O)cc1F,-0.7,-5.4
Cc1ccc(C)c(Nc2nnc(-c3cc4c(CO)cnc(C)c4oc3=O)s2)c1,-3.9,6.0
Cc1cccc(CNc2ccc3c(c2)OCO3)c1,3.2,100.5*
Cc1ccc(NC(=O)CCCn2nc(C)c([N+](=O)[O-])c2C)cc1C,-12.3,2.0
NC(=O)c1c(NC(=O)C2CCCN(C(=O)c3ccco3)C2)sc2c1CCCC2 (stereo not given),-7.3,73.0*
Cc1ccc(NC(=O)N2CCc3nc[nH]c3C2)cc1,-2.5,-9.0
O=C(Nc1ccc(Cl)c(Cl)c1Cl)NC1CCSC1 (stereo not given),-4.0,nt
Cc1nnc2cc(N3CCN(Cc4ccc(C(F)(F)F)cc4)CC3)cnn12,4.5,67.0*
COc1ccccc1C(=O)NC(C)c1nc2ccccc2n1Cc1ccccc1F (stereo not given),-0.6,55.2*
O=C(O)C1CC(=O)N(CCc2ccc(Cl)cc2)C1 (stereo not given),-3.0,nt
CN1CC=C2C(C#N)=C(N)C(C#N)(C#N)C(c3cccc(Cl)c3)C2C1 (stereo not given),-2.7,9.0
Cc1cc(C)n(-c2ccnc(N3CCc4ccccc43)n2)n1,-2.2,-20.4
